The text below walks through data of PubChem BioAssay AID624002 (National Center for Advancing Translational Sciences (NCATS), 2012).

For the assay, the target named is Isocitrate dehydrogenase [NADP] cytoplasmic (Homo sapiens) (UniProt O75874). The experiment in a line: qHTS for Inhibitors of mutant isocitrate dehydrogenase 1 (IDH1): Confirmation of Cherrypicks. Further: nearly all actives have a fitted effect of over 50% in size. As to conditions: IDH1 R132H enzyme, NADPH diaphorase/resazurin fluorescence. From the text: Malignant glioblastomas (WHO grade IV), including primary and secondary glioblastomas, are among the most lethal with a median survival of one year, and unfortunately they are also the most prevalent type of brain tumors. By and large the standard of care of gliomas remains the use of the oral alkylating agent temozolomide and radiotherapy following surgical tumor resection. There is an urgent unmet medical need for novel therapeutics for gliomas. IDH mutations occur in up to 70% of grade II-IV secondary glioblastomas, and IDH1 R132H is the most prevalent mutation. […] Wild-type IDH1 catalyzes the conversion of isocitrate to -ketoglutarate with the concomitant reduction of NADP+ to NADPH. […] Inhibition of the IDH1 R132H enzymatic reaction leads to an increase in the amount of NADPH relative to a DMSO control and a concomitant increase in the fluorescence of the diaphorase/resazurin enzyme product resorufin at 590 nm. […]
Enzyme buffer was dispensed into black, solid 1536-well plates at 3 microL/well in 20 mM Tris buffer, pH 7.5, containing final concentrations of 10 mM MgCl2, 20 mM NaCl, 0.001% Tween20, 0.05% BSA, 2 mM beta-ME and 5.2 nM IDH1 R132H. […] The inherent compound fluorescence was measured at this point at 590 nm on a ViewLux plate reader (Ex 525, Em 598, bodipy filter). […] The %Activity was determined from the corrected fluorescence values. […]
(In qHTS, concentration-response curves come from the screen itself.)

The list shows a part of the results. Results filed as inconclusive are left out. The source made the active and inactive calls. The call rests on the fitted dose curve; in most records, active means well fitted inhibition curve with a large enough effect; inconclusive means small, poorly fitted or top-dose-only effect; inactive means no such curve, though single readings can be large or run the other way.
Potency means the concentration at half of the fitted maximal effect.

Isocitrate dehydrogenase [NADP] cytoplasmic (Homo sapiens), sequence (O75874 whole entry R132H, stated change not applied): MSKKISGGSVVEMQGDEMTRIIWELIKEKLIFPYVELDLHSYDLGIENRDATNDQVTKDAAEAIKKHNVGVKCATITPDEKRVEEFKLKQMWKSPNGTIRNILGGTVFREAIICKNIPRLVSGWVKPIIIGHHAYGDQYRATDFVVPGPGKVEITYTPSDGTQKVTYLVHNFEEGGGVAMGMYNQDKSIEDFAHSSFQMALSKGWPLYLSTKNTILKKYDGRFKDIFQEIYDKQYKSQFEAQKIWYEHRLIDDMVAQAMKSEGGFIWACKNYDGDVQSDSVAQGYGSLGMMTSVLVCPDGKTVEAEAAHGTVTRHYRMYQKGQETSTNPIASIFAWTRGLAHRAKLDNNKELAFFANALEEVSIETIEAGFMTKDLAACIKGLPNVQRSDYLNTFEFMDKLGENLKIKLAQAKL

As for `CC(C)(C)c1ccc(S(=O)(=O)Nc2ccc(O)c(Sc3nc4ccccc4s3)c2)cc1`, the Potency is 15.8 µM (active).
